Experimental data as given in PubChem BioAssay AID430 (Sanford-Burnham Center for Chemical Genomics, 2006).
Screen size: about 63,000 compounds; about 1,100 (1.7%) were called active. The entries come from a sample that favours actives as a whole. Results with a measured potency or affinity are listed apart. Unmarked numbers belong to inactive results. No stated cut-off is given here; in the data, active means cytotoxicity above about 50%; inactive means the rest.

Test: HPDE-C7 pancreatic duct cell viability loss – fluorescence, HTS (AID 430);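 further: cells exposed to compound for 48 hours before viability readout; 0% = vehicle and 100% = reference cytotoxic drug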
Details: HPDE-C7 pancreatic duct cells viability, at 10 µM, active compounds read high

In order of rising cytotoxicity:
1. Cc1ccc(CS(=O)(=O)Cc2ccc(C(=O)NCc3ccco3)o2)cc1  -21%
2. COc1ccc(C2C3=C(Nc4ncnn42)c2ccccc2CCC3)cc1 (stereo not given)  -20.3%
3. COc1ccc(Nc2nc(N)nc(CSc3n[nH]c(-c4ccccc4)n3)n2)cc1  -20.3%
4. Cn1c(Cn2nnc3ccccc32)nnc1SCC(=O)N1c2ccccc2CCc2ccccc21  -18%
5. CSc1cccc(NC(=O)CN(C2CCCCC2)S(C)(=O)=O)c1  -17.9%
6. CC(=O)C1=C(O)C(=O)N(Cc2cccnc2)C1c1ccc(Cl)cc1Cl (stereo not given)  -17.4%
7. COc1ccc(-n2nc3c(c2NC(=O)c2cc4ccccc4oc2=O)CS(=O)(=O)C3)cc1  -14.8%
8. Cc1ccc(S(=O)(=O)N2CCN(C(=O)CSc3nc4ccccc4o3)C2)cc1  -14.7%
9. CCOc1ccc(Cn2nnc(C(=O)NCc3ccc(OC)cc3)c2N)cc1  -14.5%
10. O=C(c1cccc(OC(F)F)c1)N1CCN(c2ncccn2)CC1  -14.1%
11. COc1ccc(C(=O)Oc2ccc3c(c2)OCO3)cc1OC  -13.3%
12. CCOC(=O)CSc1nc(N)cc(=O)[nH]1  -12%
13. CCOc1cc(NC(=O)c2ccco2)c(OCC)cc1NC(=O)Cc1ccc(OC)c(OC)c1  -12%
14. O=C(NCCc1ccccc1)C1CCCN1C(=O)Nc1ccc(F)cc1 (stereo not given)  -11.3%
15. N#CCC(=O)N1CCn2c1nc1ccccc12  -11.2%
16. Cc1[nH]c2ccccc2c1C(=O)CN1CCCCC1CCO (stereo not given)  -11.2%
17. O=C1CCCC2=C1C(c1cccs1)n1nc(SCc3ccccc3F)nc1N2 (stereo not given)  -11.2%
18. O=C(NC1CCc2ccccc21)C1CCN(S(=O)(=O)c2ccc(-n3cnnn3)cc2)CC1 (stereo not given)  -11%
19. Cc1nc(SCc2cccc(F)c2)[nH]c(=O)c1C#N  -9.7%
20. CCOc1ccc(-c2cc(C(=O)N3CCN(C)CC3)c3ccccc3n2)cc1  -8.5%
21. Cc1ccc(-c2cc(C(=O)N3CCOCC3)c3ccccc3n2)cc1  -8.5%
22. CSC1=C(C#N)C(c2ccc(C)s2)CC(=O)N1 (stereo not given)  -8.2%
23. O=C1CCC(=O)N1CC(=O)N1c2ccccc2Sc2ccccc21  -7.4%
24. CN(c1ccccc1)S(=O)(=O)c1ccc(C(=O)Nc2nccs2)cc1  -7.3%
25. CCSC1=C(C#N)C(c2ccc(C)s2)CC(=O)N1 (stereo not given)  -7.1%
26. O=C(NCC1COCCO1)C1CCN(S(=O)(=O)c2ccccc2)CC1 (stereo not given)  -6.9%
27. O/N=C(\Cc1cscn1)c1ccc(O)cc1O  -6.8%
28. Cc1cc(C)cc(N2CCCn3c2nc2c3c(=O)n(CCN3CCOCC3)c(=O)n2C)c1  -6.7%
29. CCc1ccc2c(CN3CCc4ccccc43)cc(=O)oc2c1  -5.4%
30. Cc1ccc(C(=O)NCc2ccc3c(c2)OCO3)cc1S(=O)(=O)N1CCOCC1  -5.3%
31. CCSC1=C(C#N)C(c2ccccc2OC)CC(=O)N1 (stereo not given)  -4.8%
32. COc1cccc(-c2cc(C(=O)N3CCN(c4ncccn4)CC3)c3ccccc3n2)c1  -4.1%
33. Cc1cc(C)n(-c2ccc(C(=O)Nc3ccccc3N3CCOCC3)cc2)n1  -4.1%
34. CCOC(=O)c1[nH]c2ccccc2c1NC(=O)CN1CCCCC1  -4.1%
35. CCOC(=O)c1[nH]c2ccc(F)cc2c1NC(=O)CN1CCc2cc(OC)c(OC)cc2C1  -3.8%
36. c1csc(-c2nn[nH]n2)c1  -3.1%
37. COc1ccccc1-c1nnc(NC(=O)c2ccc(S(=O)(=O)N(C)C)cc2)o1  -2.7%
38. CCOC(=O)c1sc(NC(=O)c2ccc(S(=O)(=O)N3CCOCC3)cc2)cc1C  -2.3%
39. c1ccc2c(c1)oc1c(NCc3ccc4c(c3)OCO4)ncnc12  -2.2%
40. O=C1CC(N2CCN(c3ccc(F)cc3)CC2)C(=O)N1Cc1cccs1 (stereo not given)  -1.7%
41. COc1ccc(C(=O)OC(C)CN2CCOCC2)cc1OC (stereo not given)  -1.4%
42. Cc1cc(NC(=O)CCC(=O)N(c2ccccc2)C(C(=O)NCC2CCCO2)c2cccnc2)no1 (stereo not given)  -0.6%
43. O=C(c1cccn2c(=O)c3ccc(Cl)cc3nc12)N1CCN(Cc2ccc3c(c2)OCO3)CC1  -0.1%
44. CCC(=O)OC1=C2C(=Nc3c(c(=O)n(C)c(=O)n3C)C2c2ccccc2)c2ccccc21 (stereo not given)  0.2%
45. CCn1c(=O)cc(SCC(=O)Nc2ccc3c(c2)OCO3)c2ccccc21  0.7%
46. Cc1ccc2c(c1)NC(=O)C(CC(=O)N(C)Cc1ccccc1)O2 (stereo not given)  1.5%
47. COc1ccc(CNC(=O)C2CCN(S(=O)(=O)c3cccc4cccnc34)CC2)cc1  2%
48. CCOc1cc(S(=O)(=O)NCC2OCCc3ccccc32)c(OCC)cc1-n1cnnn1 (stereo not given)  2.3%
49. COc1cc(NC(=O)c2ccco2)ccc1NC(=O)c1ccccc1Cl  2.8%
50. CCC(=O)Nc1ccc(S(=O)(=O)Nc2cccc(C)c2)cc1OC  3.2%
51. CCNC(=O)N1c2ccc(OC)cc2C(C)=CC1(C)C  3.2%
52. CCN(CC)S(=O)(=O)c1cccc(-c2nnc(SCC#N)n2Cc2ccccc2)c1  3.5%
53. Cc1ccc(S(=O)(=O)NCc2ccncc2)cc1  3.6%
54. CCOC(=O)c1[nH]c2ccc(OCC)cc2c1NC(=O)CN1CCN(c2ccccc2)CC1  4.4%
55. CC(CN1CCOCC1)OC(=O)c1ccc2c(c1)OCCO2 (stereo not given)  4.5%
56. Cc1cc(C)n(-c2nc3c(c(=O)[nH]c(=O)n3C)n2CCc2ccccc2)n1  5.1%
57. CC(OC(=O)C1CCCO1)C(=O)NC1CCCC1 (stereo not given)  5.3%
58. CCOc1ccc(C2CC(=O)NC(SCC(=O)OC)=C2C#N)cc1 (stereo not given)  5.6%
59. COc1cc2c(=O)n(-c3ccc(C)cc3)c(=O)n(CC(=O)c3ccc4c(c3)OCO4)c2cc1OC  6.8%
60. Cc1ccc2nc(-c3ccccn3)cc(C(=O)N3CCN(c4ncccn4)CC3)c2c1  8.9%
61. O=C1CSC(c2ccccc2F)N1c1cc(Cl)ccc1O (stereo not given)  9.2%
62. COc1ccccc1N1CCN(C(=O)C2CC=CCC2C(=O)O)CC1 (stereo not given)  9.5%
63. COC(=O)CSC1=C(C#N)C(c2ccc(F)cc2)CC(=O)N1 (stereo not given)  10.1%
64. COC(=O)c1ccc(NC(=O)c2ccccc2NS(C)(=O)=O)cc1  10.7%
65. O=C1CC(N2CCN(c3nc4ccccc4s3)CC2)C(=O)N1Cc1cccs1 (stereo not given)  12.3%
66. O=C(c1cc(-c2ccncc2)nc2ccc(Br)cc12)N1CCN(c2ccccn2)CC1  12.7%
67. COc1cc(-c2cc(C(=O)N3CCN(c4ccccn4)CC3)c3ccccc3n2)cc(OC)c1OC  14.4%
68. O=C(c1cc(-c2ccccc2)nc2ccccc12)N1CCN(c2ccccn2)CC1  17.1%
69. Cc1ccccc1C(=O)Nc1nnc(-c2ccc(F)cc2)o1  18.7%
70. N#Cc1c(-c2ccco2)nc(SCC(=O)Nc2cccc(Cl)c2)[nH]c1=O  19%
71. CCOC(=O)c1[nH]c2ccc(OC)cc2c1NC(=O)C(C)N1CCSCC1 (stereo not given)  19.3%
72. CCOC(=O)c1ccc(NC(=O)c2cccc(S(=O)(=O)N3CCOCC3)c2)cc1  20.1%
73. COc1ccc(C(C)=O)cc1COC(=O)c1ccc(S(=O)(=O)N2CCOCC2)cc1  21%
74. CCCCOC(=O)CSC1=C(C#N)C(c2ccc3c(c2)OCO3)CC(=O)N1 (stereo not given)  28.6%
75. COc1ccc(-c2cc(C(=O)N3CCN(c4ccccn4)CC3)c3ccccc3n2)cc1  32%
76. COc1ccc(C2C3=C(Nc4ncnn42)c2ccccc2CC3)cc1OC (stereo not given)  32.9%
77. CCN(Cc1ccccc1)S(=O)(=O)c1ccc(C(=O)Nc2nnc(-c3ccccc3OC)o2)cc1  35.6%
78. CCOC(=O)CC(=O)CSC1=C(C#N)C(c2ccccc2OC)CC(=O)N1 (stereo not given)  43.6%
79. CCOC(=O)CSC1=C(C#N)C(c2ccc3c(c2)OCO3)CC(=O)N1 (stereo not given)  43.8%

With CCOC(=O)N1CCN(C(=O)c2cc(-c3ccc(OCC)cc3)nc3ccccc23)CC1 the cytotoxicity was 57.6% (active).
For CCOc1ccc(-c2cc(C(=O)N3CCN(c4ccccn4)CC3)c3ccccc3n2)cc1, the cytotoxicity was 56.9% (active).
For Cc1ccc(-c2cc(C(=O)N3CCN(c4ncccn4)CC3)c3ccccc3n2)cc1, the cytotoxicity was 57.3% (active).
For O=C(c1cc(-c2ccncc2)nc2ccccc12)N1CCN(c2ccccn2)CC1, the cytotoxicity was 56.1% (active).
For COc1cc(C2C3=C(Nc4ncnn42)c2ccccc2CC3)cc(OC)c1OC (stereo not given), the cytotoxicity was 73.5% (active).
For CCOC(=O)CSC1=C(C#N)C(c2ccccc2OC)CC(=O)N1 (stereo not given), the cytotoxicity was 54.9% (active).
With CCOC(=O)CSC1=C(C#N)C(c2sccc2C)CC(=O)N1 (stereo not given) the cytotoxicity was 63.5% (active).
For CCOC(=O)CSC1=C(C#N)C(c2ccc(C)s2)CC(=O)N1 (stereo not given), the cytotoxicity was 54.7% (active).
In the case of CCCOC(=O)CSC1=C(C#N)C(c2ccc3c(c2)OCO3)CC(=O)N1 (stereo not given), the cytotoxicity is reported as 65.3% (active).
With COc1cc2c(O)c3c(c(-c4ccc5c(c4)OCO5)c2cc1OC)C(=O)OC3 the cytotoxicity was 82.2% (active).
In the case of N#Cc1c(-c2ccco2)nc(SCc2ccc(F)cc2)[nH]c1=O, the cytotoxicity is reported as 54.3% (active).
In the case of CCOC(=O)c1sc(NC(=O)c2cccc(S(=O)(=O)N3CCN(C)CC3)c2)cc1C, the cytotoxicity is reported as 51% (active).
In the case of CN(c1ccccc1)S(=O)(=O)c1ccc(C(=O)Nc2nnc(-c3ccc(F)cc3)o2)cc1, the cytotoxicity is reported as 58.9% (active).
In the case of COc1ccccc1-c1nnc(NC(=O)c2ccc(S(=O)(=O)N(C)Cc3ccccc3)cc2)o1, the cytotoxicity is reported as 55.9% (active).
With CCOC(=O)c1[nH]c2ccc(F)cc2c1NC(=O)CN1CCN(C/C=C/c2ccccc2)CC1 the cytotoxicity was 64.9% (active).
With CCOC(=O)c1[nH]c2ccc(F)cc2c1NC(=O)C(C)N1CCc2cc(OC)c(OC)cc2C1 (stereo not given) the cytotoxicity was 58.6% (active).
